PubChem BioAssay AID2314 (National Center for Advancing Translational Sciences (NCATS), 2010)
The campaign covered roughly 300,000 compounds. About 37,000 (12%) were called active. Only a selection was taken, and actives are over-represented in it overall. A number with no mark means an inactive call. No stated cut-off is given here; in the data, active means max response mostly above about 13% (no sharp cut-off); inactive means mostly below about 14%.

assay: Cycloheximide Counterscreen for Small Molecule Inhibitors of Shiga Toxin; conditions: cell reporter, cycloheximide protein synthesis inhibition counterscreen; active compounds read high; further: read at 38.3 µM for the half of the compounds with a filed dose; 0% is about no effect

Compound | max response
NC(=O)Cn1c(=O)oc2ccccc21 | -2.47%
O=C(CN1CCN(S(=O)(=O)c2ccc(Br)cc2)CC1)Nc1ccccc1C(=O)c1ccccc1 | -0.92%
CC1CCN(CC(=O)c2c[nH]c3ccccc23)CC1 | 22.4%
O=C(NCc1ccco1)/C(=C\c1cccc([N+](=O)[O-])c1)NC(=O)c1ccco1 | -3.43%
CC(C)(C)c1ccc(NC(=O)COC(=O)CCc2nc3ccccc3c(=O)[nH]2)cc1 | 14.2% (active)
CC(Nc1nc(C(F)(F)F)nc2ccccc12)c1cccs1 (stereo not drawn) | -5.02%
CCn1c2ccccc2c2cc(NC(=O)Nc3ccc([N+](=O)[O-])cc3C)ccc21 | 1.99%
Cc1ccc(NC(=O)c2cccs2)cc1S(=O)(=O)N(C)C | 17.7% (active)
COc1cccc(-n2c(=S)[nH]c3c(oc4ccccc43)c2=O)c1 | 18.5% (active)
COc1cccc(C(=O)Nc2cc3c(cc2Br)OCCCO3)c1 | 86.1% (active)
CN(C)c1cc(-c2ccc(F)cc2)oc(=O)c1Cl | 2.21%
COc1ccc(Oc2cn[nH]c2-c2ccc(OC)cc2O)cc1 | 2.15%
CCOc1ccc(C(=O)CCN2CCOCC2)cc1 | 9.26%
CCCc1nnc(NC(=O)CCC(=O)NC2CC2)s1 | -2.75%
COc1cccc(NC(=O)c2nn(-c3ccc(OC)cc3OC)c(=O)c3ccccc23)c1 | -9.73%
Cc1ccc(NC(=O)c2cc3ccccc3o2)cc1 | 43.9% (active)
Cc1cccnc1CC(C)NC(=O)c1cc(COc2cncc(Cl)c2)on1 (stereo not drawn) | 32.7% (active)
COc1ccc(-c2c(C(C)=O)c(C)nc3sc4c(=O)n(-c5ccc(C)cc5)nnc4c23)cc1 | -1.79%
COCCn1c(SCC(=O)N2CCCCCC2)nc2c(c1=O)SCC2 | 4.66%
CC(NC(=O)c1ccccc1C(=O)O)c1ccc(-n2ccnc2)cc1 (stereo not drawn) | -1.67%
CC(=O)Nc1sc2c(c1C(c1cccc(F)c1)N1CCN(CCO)CC1)CCCC2 (stereo not drawn) | -2.8%

Compound | max response
CC(=O)O[C@H]1c2ccccc2-c2ccccc2[C@@H]1OC(C)=O | 0.95%
CNC(=O)C(=O)N/N=C/c1ccccn1 | 6.76%
C=CCN(CC=C)C(=O)COC(=O)c1n[nH]c2ccccc12 | -0.5%
O=C(Nc1cccc([N+](=O)[O-])c1)c1ccc2c(c1)OCO2 | 36.2% (active)
Cc1ccccc1-n1nnc2c(=O)oc3ccccc3c21 | -0.308%
Cc1ccc(N/C=C/C(=O)c2ccccc2)cc1C | 45.6% (active)
Cc1ccc(CNC(=O)CCC(=O)N2CC(C)Sc3ccccc32)cc1 (stereo not drawn) | -1.08%
CC[C@H](C)[C@H](NC(=O)[C@H](Cc1ccc(O)cc1)NC(=O)[C@@H](NC(=O)[C@H](CCCN=C(N)N)NC(=O)[C@@H](N)CC(=O)O)C(C)C)C(=O)N[C@@H](Cc1cnc[nH]1)C(=O)N1CCC[C@H]1C(=O)N[C@@H](Cc1ccccc1)C(=O)O | 16%
O=[N+]([O-])c1ccc2c(c1)C(O)n1nc(-c3ccccc3)nc1S2 (stereo not drawn) | -1.52%
CN(Cc1ccccc1)C(=O)C1CCCN(c2ncnc3c2nc2n3CCCCC2)C1 (stereo not drawn) | -3.17%
C=CCn1c(-c2sc(-c3ccccc3)nc2C)n[nH]c1=S | 1.59%
CC(CC(=O)O)CC(=O)NNC(=O)c1cccc(Br)c1 (stereo not drawn) | -1.69%
CC1CCN(C2=NC(=O)/C(=C/c3cn[nH]c3-c3ccccc3)S2)CC1 | 20.1%
CCC1SC2=NCCN2C1(O)c1ccc(Cl)cc1 (stereo not drawn) | -0.782%
O=S(=O)(c1ccccc1)c1nc(-c2ccccc2)oc1NCCCN1CCOCC1 | -2.06%
COc1cc(CNC2CCCC2)c(Br)cc1OCc1ccccc1 | 7.1%
CCOc1ccc(OCC(=O)Nc2c3c(nn2C(C)(C)C)CS(=O)(=O)C3)cc1 | 0.307%
COCc1cc(C(C)=O)ccc1OC | -7.85%
O=C(C[n+]1cc(Br)cc2ccccc21)c1ccc(F)cc1 | 3.72%
O=S(=O)(NC1CCCCC1N1CCC(O)CC1)c1ccc(Cl)cc1 (stereo not drawn) | -0.643%
Cc1nc2ccccc2nc(C)c1=NOCc1ccc(Cl)cc1Cl | 39.1% (active)

Compound | max response
CN(CCO)c1ccc(/C=N/Nc2nncc3ccccc23)cc1 | 26.2% (active)
Cc1cccc(N(CC(=O)N2CCOCC2)S(C)(=O)=O)c1 | -1.89%
COc1ccccc1-n1nnnc1S(=O)(=O)Cc1ccc(Cl)cc1 | 16.8% (active)
CCc1nc(SCC(=O)NNC(=O)c2ccc(C)cc2)c2ccccc2n1 | -3.44%
COC(=O)c1sccc1NC(=O)c1ccc(Cl)cc1 | -0.926%
CC(=O)NCCc1ccc(S(=O)(=O)Nc2ccc(C)c(S(=O)(=O)N3CCOCC3)c2)cc1 | -9.24%
Cc1cccc(-c2nc(CS(=O)CC(=O)NC(C)CCc3ccccc3)c(C)o2)c1 (stereo not drawn) | -0.794%
COc1cc(C2/C(=C(\O)c3ccc4c(c3)CC(C)O4)C(=O)C(=O)N2c2nnc(C)s2)cc(OC)c1OC (stereo not drawn) | -1.71%
COc1ccc(C(CCN2CCOCC2)c2c(OC)cc(OC)c3c2OC(=O)CC3c2ccc(OC)cc2)cc1 (stereo not drawn) | 3.67%
O=C(Nc1ccc(S(=O)(=O)NCC2CCCO2)cc1)c1ccc(F)cc1 (stereo not drawn) | -1.11%
CC(=O)NCCC(=O)Nc1cc(S(=O)(=O)N2CCCCC2)ccc1Oc1cccc(C)c1 | -3.52%
CS(=O)(=O)Nc1cccc(C2=NN(S(=O)(=O)c3ccccc3)C(c3cccs3)C2)c1 (stereo not drawn) | -3.68%
CCOc1cc(C2C(C(=O)c3ccco3)=C(O)C(=O)N2Cc2ccccc2)ccc1O (stereo not drawn) | 4.82%
COC(=O)c1sc2ncccc2c1OCc1ccc(Cl)cc1Cl | 4.4%
O=C(CCc1c[nH]c2ccccc12)NCCOc1ccccc1 | 25.1%
Cc1ccc(-c2noc(CSc3nnnn3-c3ccccc3)n2)cc1 | 17.8% (active)
COc1cc(C)c(C)cc1S(=O)(=O)N1CCCc2ccccc21 | 17.6% (active)
CN(C)Cc1c(C#N)c2ccccc2n1C | -3.13%
COc1ccc(/C=C(\NC(=O)c2ccccc2)C(=O)NCCN2CCOCC2)cc1OC | -1.94%
O=C1CCC(=O)N(O)CCCCCNC(=O)CCC(=O)N(O)CCCCCNC(=O)CCC(=O)N(O)CCCCCN1 | -3.2%
COc1ccccc1NC(=O)CCC(=O)N1CC(C)Oc2ccc(C)cc21 (stereo not drawn) | -2.59%
